Assay outcomes as filed in PubChem BioAssay.
SMN2 splice enh – SMN2 splice variant enhancement; AID 1458; 210,000 compounds, 2.8% hits; Potency, µM (titrated, usually from 46.1 µM), usual class: activators; HEK293 SMN2-luciferase splicing reporter, luminescence, 30-36 h; note: nearly all actives have a fitted effect of over 55% in size
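HEK293 cells carry an SMN2 minigene-luciferase reporter in which exon 7 inclusion puts luciferase in frame. Cells were seeded at 2000 cells/well, attached for 10-12 hours, then exposed to compounds for 30-36 hours at 37C before ONE-Glo luminescence.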
NPC1 promoter act – NPC1 promoter activation | Huh7 NPC1 promoter luciferase reporter, 24 h | Potency, µM (highest dose often 9.22 µM), hits mostly activators | 320,000 compounds, 2.4% hits | AID 485313; note: nearly all actives have a fitted effect of over 60% in size
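Luminescence from an NPC1 promoter-driven luciferase reporter in stably transfected Huh7 cells was measured after 24 h compound treatment at 37 °C, followed by 10 min ambient incubation with luciferase detection reagent.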
FLuc modulator – counter-screen for miR-21 project: firefly luciferase inhibitors or activators | 360,000 compounds, 6.9% hits | Potency, µM (highest dose often 57.5 µM), most hits filed as inhibitors | purified FLuc, Km substrates, luminescence inhibition | P08659 | AID 588342; note: nearly all actives have a fitted effect of over 55% in size
Target sequence (P08659 whole entry, looked up): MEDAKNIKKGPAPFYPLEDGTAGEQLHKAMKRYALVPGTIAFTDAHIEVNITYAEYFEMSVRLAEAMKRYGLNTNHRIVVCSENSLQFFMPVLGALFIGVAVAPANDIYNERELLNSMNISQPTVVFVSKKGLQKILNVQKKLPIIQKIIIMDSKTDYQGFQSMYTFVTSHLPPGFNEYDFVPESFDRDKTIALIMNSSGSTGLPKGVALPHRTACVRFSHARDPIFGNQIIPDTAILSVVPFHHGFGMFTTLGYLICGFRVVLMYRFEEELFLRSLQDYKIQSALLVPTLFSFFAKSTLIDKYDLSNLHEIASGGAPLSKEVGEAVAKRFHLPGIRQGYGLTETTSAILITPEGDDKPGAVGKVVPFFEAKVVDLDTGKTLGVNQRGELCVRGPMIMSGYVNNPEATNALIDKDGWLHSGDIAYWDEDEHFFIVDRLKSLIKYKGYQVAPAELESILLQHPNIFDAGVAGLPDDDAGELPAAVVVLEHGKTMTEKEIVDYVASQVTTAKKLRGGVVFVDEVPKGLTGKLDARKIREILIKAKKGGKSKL
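Purified P. pyralis luciferase, 10 nM final, with Km-level 10 uM D-luciferin and 10 uM ATP in 50 mM Tris acetate pH 7.5, 10 mM Mg acetate, 0.01% Tween-20, 0.05% BSA; 6-point qHTS titration about 60 µM downward; luminescence read.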
Rab9 prom act – activators of Rab9 promoter | Huh7 Rab9 promoter-luciferase reporter, luminescence, 24 h | Potency, µM (doses to about 9.22 µM), actives largely listed as activators | 320,000 compounds, 2.8% hits; note: nearly all actives have a fitted effect of over 60% in size
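Rab9 promoter-driven luciferase in stably transfected Huh7 cells; 1500 cells/well rested 2 h, exposed to compound in DMSO for 24 h at 37 °C, 5% CO2. Luminescence read 10 min after adding luciferase reagent at ambient temperature.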
ELG1 DNA repair – inhibitors of ELG1-dependent DNA repair in HEK293T cells. AID 504467. Potency, µM (top dose mostly 46.1 µM), actives largely listed as inhibitors. HEK293T ELG1-luciferase reporter, luminescence, 16 h; DNA damage induced by 5-fluorouridine. 330,000 compounds, 2.3% hits; note: nearly all actives have a fitted effect of over 55% in size
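Quantitative HTS, concentration-response format. 2,000 cells/well co-treated with 5-fluorouridine and compound, 16 hr in 5% CO2 at 37 °C; ONE-Glo luminescence read after 30 min.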
ELG1 genotoxic – induces genotoxicity in HEK293T cells with luciferase-tagged ELG1; HEK293T ELG1-luciferase reporter, luminescence, 16 h; 330,000 compounds, 1.3% hits; Potency, µM (titrated, usually from 46 µM), usual class: activators; AID 504466; note: nearly all actives have a fitted effect of over 60% in size
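DMSO vehicle served as control against compound-treated ELG1-luciferase HEK293T cells; exposure lasted 16 hr at 37 °C and 5% CO2, followed by ONE-Glo luminescence detection after 30 min.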
Each line names hits and unclear results; the compound was inactive in the other large screens. Hits are enriched below; roughly 9.2% of the tested compounds scored in any of these assays. Calls come from the whole dose curve; as a rule, active = well fitted curve in the direction sought with a large enough effect; inconclusive = small, poorly fitted or top-dose-only effect, or another doubt; inactive = no such curve, though single readings can be large; an effect the other way counts as inactive or inconclusive.

O=C(Nc1ncc(Cl)cn1)c1cccs1	FLuc modulator inconclusive, ELG1 DNA repair inconclusive, ELG1 genotoxic inconclusive
COC(=O)c1ccc2c(=O)n(CC3CCCO3)c(SCC(=O)Nc3ccccc3OC)nc2c1 (stereo unspecified)	FLuc modulator 6.7µM, ELG1 DNA repair inconclusive
O=S1(=O)NC2c3ccccc3CC2O1 (stereo unspecified)	none (no result: SMN2 splice enh)
COc1ccc(CNC(=O)c2c(C)nc3ccccn23)cc1	ELG1 DNA repair 13µM
O=C(NCc1ccccn1)C(=O)N/N=C/c1ccc2c(c1)OCO2	FLuc modulator 17µM (no result: SMN2 splice enh)
O=C1c2ccccc2NC(c2cccc([N+](=O)[O-])c2)N1CCc1ccccc1 (stereo unspecified)	NPC1 promoter act inconclusive, FLuc modulator 19µM, Rab9 prom act inconclusive, ELG1 DNA repair inconclusive (no result: SMN2 splice enh)
CC(C)c1ccc(NC(=O)CN2C(=O)C3(SCC(=O)N3c3ccc(F)cc3)c3ccccc32)cc1 (stereo unspecified)	none (no result: SMN2 splice enh, NPC1 promoter act, Rab9 prom act, ELG1 DNA repair, ELG1 genotoxic)
O=C(N/N=C/c1c(Cl)[nH]c2ccccc12)c1ccc2c(c1)OCCO2	NPC1 promoter act inconclusive, FLuc modulator 1.5µM, Rab9 prom act inconclusive, ELG1 DNA repair inconclusive, ELG1 genotoxic inconclusive (no result: SMN2 splice enh)
Cc1cc(C(=O)COC(=O)c2csc3c2CCCC3)c(C)n1C	FLuc modulator 12µM, ELG1 DNA repair inconclusive
COc1ccccc1CNc1cc(C)nc2nc(-c3ccc(C)cc3)nn12	FLuc modulator 6µM (no result: SMN2 splice enh, NPC1 promoter act, Rab9 prom act, ELG1 DNA repair, ELG1 genotoxic)
O=S(=O)(c1cccc(-c2nc3ccccc3s2)c1)N1CCOCC1	FLuc modulator inconclusive
O=C(Nc1ccc2c(c1)OCCO2)c1ccc(Cl)c(Cl)c1	NPC1 promoter act 1.6µM, FLuc modulator 4.8µM, Rab9 prom act 1.4µM, ELG1 DNA repair inconclusive, ELG1 genotoxic 2.6µM (no result: SMN2 splice enh)
O=C(O)c1ccccc1COc1ccccc1Cl	FLuc modulator 15µM, ELG1 DNA repair inconclusive
CC(=O)Nc1c(C)nn(-c2ccccc2)c1N1CCC(C(=O)Nc2ccccc2C(F)(F)F)CC1	none (no result: SMN2 splice enh, NPC1 promoter act, Rab9 prom act, ELG1 DNA repair, ELG1 genotoxic)
CCN(C(=O)CN1CCC(C(=O)OC)CC1)c1c(N)n(Cc2ccccc2)c(=O)[nH]c1=O	ELG1 DNA repair inconclusive (no result: SMN2 splice enh, NPC1 promoter act, FLuc modulator, Rab9 prom act)
O=C(C1CCN(S(=O)(=O)c2ccc(Cl)cc2)CC1)N1CCCC1	none (no result: SMN2 splice enh)
COc1ccc(N(Cc2cc3ccccc3[nH]c2=O)S(=O)(=O)c2ccc(C)cc2)cc1	none (no result: SMN2 splice enh)
CCOC(=O)c1[nH]c2ccc(C)cc2c1NC(=O)CN1CCCCC1	ELG1 DNA repair inconclusive
O=C(NC1CCCCC1)c1cc(-c2ccccc2O)on1	NPC1 promoter act inconclusive, FLuc modulator inconclusive, Rab9 prom act inconclusive, ELG1 DNA repair inconclusive, ELG1 genotoxic 21µM (no result: SMN2 splice enh)
Nc1n[nH]c(N)c1N=Nc1cccc(F)c1	FLuc modulator 23.9µM
O=C(CC(Nc1ccccc1)C(=O)O)c1ccccc1 (stereo unspecified)	SMN2 splice enh 13µM, NPC1 promoter act 3.2µM, FLuc modulator 0.85µM, Rab9 prom act 2.8µM, ELG1 DNA repair inconclusive, ELG1 genotoxic inconclusive
Cc1ccc(-c2nnc(/C=C/c3ccccc3)o2)cc1	SMN2 splice enh 18µM, FLuc modulator 17µM, ELG1 DNA repair inconclusive, ELG1 genotoxic inconclusive
CSCCC(=O)N1CCCC(CO)(CCCc2ccccc2)C1 (stereo unspecified)	none (no result: SMN2 splice enh)
CC(C)C1N=C(c2ccc3c(c2)OCO3)CC(c2ccccc2O)N1 (stereo unspecified)	NPC1 promoter act inconclusive, FLuc modulator 11µM, Rab9 prom act inconclusive, ELG1 DNA repair inconclusive
O=C(Nc1cccc(-c2cnc3ccccc3n2)c1)c1ccncc1	FLuc modulator inconclusive, ELG1 DNA repair inconclusive
O=C(N/N=C/c1cccc([N+](=O)[O-])c1)c1cccs1	SMN2 splice enh 12.6µM, NPC1 promoter act inconclusive, FLuc modulator 8.49µM, Rab9 prom act inconclusive, ELG1 DNA repair inconclusive, ELG1 genotoxic inconclusive
COc1cccc(-c2csc(N3CCN(CC(=O)Nc4ccc5c(c4)OCO5)CC3)n2)c1	ELG1 DNA repair inconclusive
CCc1nnc(NS(=O)(=O)c2ccc(NS(=O)(=O)c3ccc(NC(C)=O)cc3)cc2)s1	none
O=C(Nc1cccc(O)c1)c1cc(-c2ccccc2Cl)on1	NPC1 promoter act inconclusive, FLuc modulator 0.38µM, ELG1 DNA repair inconclusive, ELG1 genotoxic inconclusive (no result: SMN2 splice enh)
O=C(NCCc1ccccn1)C1CCCN1S(=O)(=O)c1ccc(Cl)cc1 (stereo unspecified)	none (no result: SMN2 splice enh)
CC(C)c1ccc(OCC(=O)Nc2cccc(C(=O)Nc3ccccc3C(=O)O)c2)cc1	FLuc modulator 21µM
Cc1ccc(NC(=O)C2(S(=O)(=O)c3ccc(Cl)cc3)CC2)c(Br)c1	none (no result: SMN2 splice enh)
O=C(c1cccc(-c2nnc(-c3ccccc3)o2)c1)N1CCCCC1	SMN2 splice enh 14µM, NPC1 promoter act inconclusive, FLuc modulator 17µM, Rab9 prom act inconclusive, ELG1 DNA repair inconclusive, ELG1 genotoxic inconclusive
CC(C)Oc1ccccc1C1CC(=O)Nc2cc3c(cc21)OCCO3 (stereo unspecified)	ELG1 DNA repair inconclusive
O=C(NCCN1CCOCC1)c1cc(-c2ccc(Br)cc2)on1	none
CCn1nc(NC(=O)Cc2ccc(OC)cc2)c2cc3cc(C)ccc3nc21	FLuc modulator inconclusive, ELG1 DNA repair inconclusive, ELG1 genotoxic inconclusive (no result: SMN2 splice enh)
Cc1ccc(NC(=O)c2ccc(F)cc2)nc1	none (no result: SMN2 splice enh)
Oc1ccccc1/C=N/Nc1ccccc1	FLuc modulator 7.6µM, ELG1 DNA repair inconclusive, ELG1 genotoxic inconclusive
Cc1ccc(C)c(NC(=O)CCN2CCC(C)CC2)c1	none (no result: SMN2 splice enh)
COc1cc2ccccc2cc1C(=O)Nc1ccc2oc(=O)ccc2c1	ELG1 DNA repair inconclusive (no result: SMN2 splice enh)
O=C(N/N=C/c1ccccc1)c1[nH]ncc1Br	SMN2 splice enh inconclusive, NPC1 promoter act inconclusive, FLuc modulator 11µM, Rab9 prom act 3.2µM, ELG1 DNA repair inconclusive, ELG1 genotoxic 15µM
O=C(CSc1nnc(CNC(=O)c2ccccc2F)o1)NC1CCCC1	none (no result: SMN2 splice enh)
C=CCn1c(-c2sccc2C)n[nH]c1=S	none
